The results in this text go back to article PMC11102866, “Nucleosome-bound NR5A2 structure reveals pioneer factor mechanism by DNA minor groove anchor competition”.

For test [1], the target named is NR5A2 wild type;histone octamer (Homo sapiens;, UniProt O00482;C0HKE1;Q6ZWY9;P84244;P62806 1-541;2-130;2-126;2-136;2-103, |). Briefly: SeEN-seq (EMSA of nucleosome library followed by sequencing); 0.8 uM human NR5A2; 20 mM Tris-HCl pH 7.5, 120 mM NaCl, 1 mM MgCl2, 10 uM ZnCl2, 1 mM DTT, 100 ug/ml BSA, room temperature, 30 min; 0.1 uM nucleosome library; high values mean tight binding. On the technique in general: In EMSA bound probe runs differently from free probe, usually more slowly.

Test [2] has as its target mouse Nr5a2 wild type;histone octamer (Mus musculus;, UniProt P45448;C0HKE1;Q6ZWY9;P84244;P62806 1-560;2-130;2-126;2-136;2-103, |). Briefly: SeEN-seq (EMSA of nucleosome library followed by sequencing); 1.2 uM mouse Nr5a2; 20 mM Tris-HCl pH 7.5, 120 mM NaCl, 1 mM MgCl2, 10 uM ZnCl2, 1 mM DTT, 100 ug/ml BSA, room temperature, 30 min; 0.1 uM nucleosome library; high values mean tight binding.

B1: 81 (nucleosome)
DNA 1: ATCCTGGAGAATCCCGGTGCCGAGGCCGCTCAATTGGTCGTAGACAGCTCTAGCACCGCTTAAACGCACGTACGCGCTGTCCCTCAAGGCCAAACCGCCAAGGGGATTACTCCCTAGTCTCCAGGCACGTGTCAGATATATACATCCTGTGAT
DNA 2: ATCACAGGATGTATATATCTGACACGTGCCTGGAGACTAGGGAGTAATCCCCTTGGCGGTTTGGCCTTGAGGGACAGCGCGTACGTGCGTTTAAGCGGTGCTAGAGCTGTCTACGACCAATTGAGCGGCCTCGGCACCGGGATTCTCCAGGAT
modifications: reconstituted with mouse histones H2A, H2B, H3.3 and H4
With B1, the binding signal in test [1] is 0.772 log2 enrichment (bound/unbound, relative to Widom 601); in test [2] it was 0.954 log2 enrichment (bound/unbound, relative to Widom 601).

B2: 86 (nucleosome)
DNA 1: ATCCTGGAGAATCCCGGTGCCGAGGCCGCTCAATTGGTCGTAGACAGCTCTAGCACCGCTTAAACGCACGTACGCGCTGTCCCCCGCGTCAAGGCCACCAAGGGGATTACTCCCTAGTCTCCAGGCACGTGTCAGATATATACATCCTGTGAT
DNA 2: ATCACAGGATGTATATATCTGACACGTGCCTGGAGACTAGGGAGTAATCCCCTTGGTGGCCTTGACGCGGGGGACAGCGCGTACGTGCGTTTAAGCGGTGCTAGAGCTGTCTACGACCAATTGAGCGGCCTCGGCACCGGGATTCTCCAGGAT
modifications: reconstituted with mouse histones H2A, H2B, H3.3 and H4
Turning to B2, the binding signal was 0.668 log2 enrichment (bound/unbound, relative to Widom 601) in test [1] and 0.515 log2 enrichment (bound/unbound, relative to Widom 601) in test [2].

B3: 83 (nucleosome)
DNA 1: ATCCTGGAGAATCCCGGTGCCGAGGCCGCTCAATTGGTCGTAGACAGCTCTAGCACCGCTTAAACGCACGTACGCGCTGTCCCCCTCAAGGCCACCGCCAAGGGGATTACTCCCTAGTCTCCAGGCACGTGTCAGATATATACATCCTGTGAT
DNA 2: ATCACAGGATGTATATATCTGACACGTGCCTGGAGACTAGGGAGTAATCCCCTTGGCGGTGGCCTTGAGGGGGACAGCGCGTACGTGCGTTTAAGCGGTGCTAGAGCTGTCTACGACCAATTGAGCGGCCTCGGCACCGGGATTCTCCAGGAT
modifications: reconstituted with mouse histones H2A, H2B, H3.3 and H4
On to B3, for which the binding signal in test [1] is 0.795 log2 enrichment (bound/unbound, relative to Widom 601); in test [2], 0.693 log2 enrichment (bound/unbound, relative to Widom 601).

B4: 82 (nucleosome)
DNA 1: ATCCTGGAGAATCCCGGTGCCGAGGCCGCTCAATTGGTCGTAGACAGCTCTAGCACCGCTTAAACGCACGTACGCGCTGTCCCCTCAAGGCCAACCGCCAAGGGGATTACTCCCTAGTCTCCAGGCACGTGTCAGATATATACATCCTGTGAT
DNA 2: ATCACAGGATGTATATATCTGACACGTGCCTGGAGACTAGGGAGTAATCCCCTTGGCGGTTGGCCTTGAGGGGACAGCGCGTACGTGCGTTTAAGCGGTGCTAGAGCTGTCTACGACCAATTGAGCGGCCTCGGCACCGGGATTCTCCAGGAT
modifications: reconstituted with mouse histones H2A, H2B, H3.3 and H4
With B4, the binding signal in test [1] is 0.634 log2 enrichment (bound/unbound, relative to Widom 601); in test [2] it was 0.729 log2 enrichment (bound/unbound, relative to Widom 601).

B5: 89 (nucleosome)
DNA 1: ATCCTGGAGAATCCCGGTGCCGAGGCCGCTCAATTGGTCGTAGACAGCTCTAGCACCGCTTAAACGCACGTACGCGCTGTCCCCCGCGTTTTCAAGGCCAAGGGGATTACTCCCTAGTCTCCAGGCACGTGTCAGATATATACATCCTGTGAT
DNA 2: ATCACAGGATGTATATATCTGACACGTGCCTGGAGACTAGGGAGTAATCCCCTTGGCCTTGAAAACGCGGGGGACAGCGCGTACGTGCGTTTAAGCGGTGCTAGAGCTGTCTACGACCAATTGAGCGGCCTCGGCACCGGGATTCTCCAGGAT
modifications: reconstituted with mouse histones H2A, H2B, H3.3 and H4
On to B5, for which the binding signal in test [1] was 0.658 log2 enrichment (bound/unbound, relative to Widom 601); in test [2], 0.574 log2 enrichment (bound/unbound, relative to Widom 601).

B6: 87 (nucleosome)
DNA 1: ATCCTGGAGAATCCCGGTGCCGAGGCCGCTCAATTGGTCGTAGACAGCTCTAGCACCGCTTAAACGCACGTACGCGCTGTCCCCCGCGTTCAAGGCCACAAGGGGATTACTCCCTAGTCTCCAGGCACGTGTCAGATATATACATCCTGTGAT
DNA 2: ATCACAGGATGTATATATCTGACACGTGCCTGGAGACTAGGGAGTAATCCCCTTGTGGCCTTGAACGCGGGGGACAGCGCGTACGTGCGTTTAAGCGGTGCTAGAGCTGTCTACGACCAATTGAGCGGCCTCGGCACCGGGATTCTCCAGGAT
modifications: reconstituted with mouse histones H2A, H2B, H3.3 and H4
B6: the binding signal in test [1] was 0.601 log2 enrichment (bound/unbound, relative to Widom 601); in test [2], 0.435 log2 enrichment (bound/unbound, relative to Widom 601).

B7: 10 (nucleosome)
DNA 1: ATCCTGGAGAATTCAAGGCCAGAGGCCGCTCAATTGGTCGTAGACAGCTCTAGCACCGCTTAAACGCACGTACGCGCTGTCCCCCGCGTTTTAACCGCCAAGGGGATTACTCCCTAGTCTCCAGGCACGTGTCAGATATATACATCCTGTGAT
DNA 2: ATCACAGGATGTATATATCTGACACGTGCCTGGAGACTAGGGAGTAATCCCCTTGGCGGTTAAAACGCGGGGGACAGCGCGTACGTGCGTTTAAGCGGTGCTAGAGCTGTCTACGACCAATTGAGCGGCCTCTGGCCTTGAATTCTCCAGGAT
modifications: reconstituted with mouse histones H2A, H2B, H3.3 and H4
For B7, the binding signal in test [1] is 5.16 log2 enrichment (bound/unbound, relative to Widom 601); in test [2] it was 4.92 log2 enrichment (bound/unbound, relative to Widom 601).

B8: 11 (nucleosome)
DNA 1: ATCCTGGAGAATCTCAAGGCCAAGGCCGCTCAATTGGTCGTAGACAGCTCTAGCACCGCTTAAACGCACGTACGCGCTGTCCCCCGCGTTTTAACCGCCAAGGGGATTACTCCCTAGTCTCCAGGCACGTGTCAGATATATACATCCTGTGAT
DNA 2: ATCACAGGATGTATATATCTGACACGTGCCTGGAGACTAGGGAGTAATCCCCTTGGCGGTTAAAACGCGGGGGACAGCGCGTACGTGCGTTTAAGCGGTGCTAGAGCTGTCTACGACCAATTGAGCGGCCTTGGCCTTGAGATTCTCCAGGAT
modifications: reconstituted with mouse histones H2A, H2B, H3.3 and H4
With B8, the binding signal in test [1] was 4.08 log2 enrichment (bound/unbound, relative to Widom 601); in test [2] it was 4.04 log2 enrichment (bound/unbound, relative to Widom 601).

B9: 84 (nucleosome)
DNA 1: ATCCTGGAGAATCCCGGTGCCGAGGCCGCTCAATTGGTCGTAGACAGCTCTAGCACCGCTTAAACGCACGTACGCGCTGTCCCCCGTCAAGGCCACGCCAAGGGGATTACTCCCTAGTCTCCAGGCACGTGTCAGATATATACATCCTGTGAT
DNA 2: ATCACAGGATGTATATATCTGACACGTGCCTGGAGACTAGGGAGTAATCCCCTTGGCGTGGCCTTGACGGGGGACAGCGCGTACGTGCGTTTAAGCGGTGCTAGAGCTGTCTACGACCAATTGAGCGGCCTCGGCACCGGGATTCTCCAGGAT
modifications: reconstituted with mouse histones H2A, H2B, H3.3 and H4
For B9, the binding signal is 0.634 log2 enrichment (bound/unbound, relative to Widom 601) in test [1] and 0.756 log2 enrichment (bound/unbound, relative to Widom 601) in test [2].

B10: 90 (nucleosome)
DNA 1: ATCCTGGAGAATCCCGGTGCCGAGGCCGCTCAATTGGTCGTAGACAGCTCTAGCACCGCTTAAACGCACGTACGCGCTGTCCCCCGCGTTTTTCAAGGCCAGGGGATTACTCCCTAGTCTCCAGGCACGTGTCAGATATATACATCCTGTGAT
DNA 2: ATCACAGGATGTATATATCTGACACGTGCCTGGAGACTAGGGAGTAATCCCCTGGCCTTGAAAAACGCGGGGGACAGCGCGTACGTGCGTTTAAGCGGTGCTAGAGCTGTCTACGACCAATTGAGCGGCCTCGGCACCGGGATTCTCCAGGAT
modifications: reconstituted with mouse histones H2A, H2B, H3.3 and H4
On to B10, for which the binding signal was 0.821 log2 enrichment (bound/unbound, relative to Widom 601) in test [1] and 0.52 log2 enrichment (bound/unbound, relative to Widom 601) in test [2].

B11: 85 (nucleosome)
DNA 1: ATCCTGGAGAATCCCGGTGCCGAGGCCGCTCAATTGGTCGTAGACAGCTCTAGCACCGCTTAAACGCACGTACGCGCTGTCCCCCGCTCAAGGCCAGCCAAGGGGATTACTCCCTAGTCTCCAGGCACGTGTCAGATATATACATCCTGTGAT
DNA 2: ATCACAGGATGTATATATCTGACACGTGCCTGGAGACTAGGGAGTAATCCCCTTGGCTGGCCTTGAGCGGGGGACAGCGCGTACGTGCGTTTAAGCGGTGCTAGAGCTGTCTACGACCAATTGAGCGGCCTCGGCACCGGGATTCTCCAGGAT
modifications: reconstituted with mouse histones H2A, H2B, H3.3 and H4
With B11, the binding signal in test [1] was 0.756 log2 enrichment (bound/unbound, relative to Widom 601); in test [2], 0.748 log2 enrichment (bound/unbound, relative to Widom 601).

B12: 88 (nucleosome)
DNA 1: ATCCTGGAGAATCCCGGTGCCGAGGCCGCTCAATTGGTCGTAGACAGCTCTAGCACCGCTTAAACGCACGTACGCGCTGTCCCCCGCGTTTCAAGGCCAAAGGGGATTACTCCCTAGTCTCCAGGCACGTGTCAGATATATACATCCTGTGAT
DNA 2: ATCACAGGATGTATATATCTGACACGTGCCTGGAGACTAGGGAGTAATCCCCTTTGGCCTTGAAACGCGGGGGACAGCGCGTACGTGCGTTTAAGCGGTGCTAGAGCTGTCTACGACCAATTGAGCGGCCTCGGCACCGGGATTCTCCAGGAT
modifications: reconstituted with mouse histones H2A, H2B, H3.3 and H4
With B12, the binding signal in test [1] is 0.636 log2 enrichment (bound/unbound, relative to Widom 601); in test [2], 0.614 log2 enrichment (bound/unbound, relative to Widom 601).

B13: 92 (nucleosome)
DNA 1: ATCCTGGAGAATCCCGGTGCCGAGGCCGCTCAATTGGTCGTAGACAGCTCTAGCACCGCTTAAACGCACGTACGCGCTGTCCCCCGCGTTTTAATCAAGGCCAGGATTACTCCCTAGTCTCCAGGCACGTGTCAGATATATACATCCTGTGAT
DNA 2: ATCACAGGATGTATATATCTGACACGTGCCTGGAGACTAGGGAGTAATCCTGGCCTTGATTAAAACGCGGGGGACAGCGCGTACGTGCGTTTAAGCGGTGCTAGAGCTGTCTACGACCAATTGAGCGGCCTCGGCACCGGGATTCTCCAGGAT
modifications: reconstituted with mouse histones H2A, H2B, H3.3 and H4
Consider B13, for which the binding signal is 0.711 log2 enrichment (bound/unbound, relative to Widom 601) in test [1] and 0.905 log2 enrichment (bound/unbound, relative to Widom 601) in test [2].

B14: 91 (nucleosome)
DNA 1: ATCCTGGAGAATCCCGGTGCCGAGGCCGCTCAATTGGTCGTAGACAGCTCTAGCACCGCTTAAACGCACGTACGCGCTGTCCCCCGCGTTTTATCAAGGCCAGGGATTACTCCCTAGTCTCCAGGCACGTGTCAGATATATACATCCTGTGAT
DNA 2: ATCACAGGATGTATATATCTGACACGTGCCTGGAGACTAGGGAGTAATCCCTGGCCTTGATAAAACGCGGGGGACAGCGCGTACGTGCGTTTAAGCGGTGCTAGAGCTGTCTACGACCAATTGAGCGGCCTCGGCACCGGGATTCTCCAGGAT
modifications: reconstituted with mouse histones H2A, H2B, H3.3 and H4
B14: the binding signal was 0.711 log2 enrichment (bound/unbound, relative to Widom 601) in test [1] and 0.746 log2 enrichment (bound/unbound, relative to Widom 601) in test [2].

B15: 93 (nucleosome)
DNA 1: ATCCTGGAGAATCCCGGTGCCGAGGCCGCTCAATTGGTCGTAGACAGCTCTAGCACCGCTTAAACGCACGTACGCGCTGTCCCCCGCGTTTTAACTCAAGGCCAGATTACTCCCTAGTCTCCAGGCACGTGTCAGATATATACATCCTGTGAT
DNA 2: ATCACAGGATGTATATATCTGACACGTGCCTGGAGACTAGGGAGTAATCTGGCCTTGAGTTAAAACGCGGGGGACAGCGCGTACGTGCGTTTAAGCGGTGCTAGAGCTGTCTACGACCAATTGAGCGGCCTCGGCACCGGGATTCTCCAGGAT
modifications: reconstituted with mouse histones H2A, H2B, H3.3 and H4
Consider B15, for which the binding signal in test [1] is 0.842 log2 enrichment (bound/unbound, relative to Widom 601); in test [2], 0.875 log2 enrichment (bound/unbound, relative to Widom 601).
